Sampled rows, rich in hits. Any-hit rate of the full collection: about 19%.
HT1080-NT tox – kills 2HG-producing HT-1080-NT fibrosarcoma cells; 360,000 tested, 1.6% active; Potency, µM (doses to about 46.1 µM), for the others: at the top dose activity, negative = less viability, actives largely listed as cytotoxic; HT-1080-NT fibrosarcoma viability, CellTiter-Glo ATP luminescence, 48 h;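 also: NT is the 2HG producing partner of a matched IDH1 knockdown line; potency is read from the fitted curve at half-maximal effect; 0% = DMSO-treated cells and -100% = media-only wells without cells; nearly all actives have a fitted effect of over 55% in size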
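750 cells/well, RPMI + 5% FBS; 2 h settle, compound pin-transfer, 48 h at 37 degrees C. CellTiter-Glo 10 min RT, luminescence. Normalized to DMSO and media-only wells.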
HT1080 IDH1KD tx – HT-1080 IDH1 knockdown cell toxicity (counter line) | 360,000 tested, 2% active | HT-1080 IDH1 knockdown viability, ATP luminescence, 48 h | Potency, µM (titrated, usually from 46.1 µM), for the others: at the top dose activity, negative = toxicity, most hits filed as cytotoxic;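 also: potency is read from the fitted curve at half-maximal effect; 0% = DMSO wells and -100% = cell-free medium wells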
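HT-1080-IDH1KD cells (IDH1 knocked down), 750/well in RPMI with 5% FBS, treated with compound 48 h at 37 degrees C. Viability by CellTiter-Glo luminescence, normalised to DMSO and no-cell wells; concentration-response curves classed.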
IL1B secr inh – blocks inflammasome-driven IL-1 beta release | THP-1 LPS/ATP IL-1B secretion, AlphaLISA, 16 h; stronger effect = lower value | 360,000 tested, 4.7% active | activity change, % at 57.5 µM; in the data active = activity change below about -50%; inconclusive = mostly about -30% to -49%
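THP-1 cells pretreated 1 hr with compounds (up to 57.5 uM final), then stimulated with LPS (250 ng/mL final) plus ATP (1.25 mM final); secreted IL-1B measured by AlphaLISA after 16 hr, decreased signal indicating inhibition.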
ELG1 DNA repair – inhibitors of ELG1-dependent DNA repair in HEK293T cells; HEK293T ELG1-luciferase reporter, luminescence, 16 h; DNA damage induced by 5-fluorouridine; Potency, µM (series often up to 46.1 µM), for the others: top-dose activity change, negative = inhibition, hits mostly inhibitors; 330,000 tested, 2.3% active; also: potency is read from the fitted curve at half-maximal effect; nearly all actives have a fitted effect of over 55% in size
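Quantitative HTS, concentration-response format. 2,000 cells/well co-treated with 5-fluorouridine and compound, 16 hr in 5% CO2 at 37 °C; ONE-Glo luminescence read after 30 min.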
DT40 TDP1 CPT – DT40-hTDP1 cell growth loss with CPT | 420,000 tested, 12% active | AID 686979 | Potency, µM (top dose mostly 46.2 µM), inactives show at the top dose activity change, negative = growth inhibition, most hits filed as inhibitors | chicken DT40 Tdp1-/-;hTDP1 cells + 20 nM CPT, ATP luminescence, 48 h; also: potency is read from the fitted curve at half-maximal effect; nearly all actives have a fitted effect of over 55% in size
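Cell growth measured by CellTiter-Glo luminescence after a minimum 48 h, 37 C compound exposure with 20 nM CPT in Tdp1-knockout DT40 cells stably expressing hTDP1, seeded 400/well; qHTS titration format.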
TDP1 cell noCPT – qHTS for Inhibitors of human tyrosyl-DNA phosphodiesterase 1 (TDP1): qHTS in cells in absence of CPT | DT40 Tdp1-/- hTDP1 cells, no CPT, ATP luminescence, 48 h | Potency, µM (top dose mostly 46.2 µM), without a hit: at the highest dose activity change, negative = growth inhibition, hits mostly inhibitors | 420,000 tested, 15% active | AID 686978, 2013; also: potency is read from the fitted curve at half-maximal effect; nearly all actives have a fitted effect of over 55% in size
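Seeded 400 DT40-hTDP1 cells/well (vehicle DMSO, no 20 nM CPT); pinned compounds; ≥48 hr at 37 °C; CellTiter-Glo luminescence as viability measure.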
* = called active by the depositor; ? = inconclusive; . = no result given; ! = a repeat was not active; [ ] = another dose, or the depositor's remark. Unless noted, calls follow the shape of the dose curve; as a rule, active = well fitted curve in the direction sought with a large enough effect; inconclusive = small, poorly fitted or top-dose-only effect, or another doubt; inactive = no such curve, though single readings can be large; an effect the other way counts as inactive or inconclusive. Unless noted, % is scaled to controls: 0 for no effect and ±100 for the full control effect.

SMILES	HT1080-NT tox	HT1080 IDH1KD tx	IL1B secr inh	ELG1 DNA repair	DT40 TDP1 CPT	TDP1 cell noCPT
CCCCCC(=O)N1CC2(CC(c3cccc(NC(=O)CC)c3)=NO2)C[C@H]1C(N)=O (stereo partly specified)	13%	13%	15	2%	10%	19%
CCC(C(=O)NC1CCCCC1)n1c(SCc2ccccc2F)nc2ccncc21 (stereo unspecified)	8%	-1%	-23	?	?	?
COc1ccc(-c2cccc(C3CC=CC4C3C(=O)N(Cc3ccccc3)C4c3ccc(OC)c(Cl)c3)c2)cc1 (stereo unspecified)	-13%	-12%	33	-21%	21µM*	13µM*
Cc1ccccc1NC(=O)CSc1nc2ccc(NC(=O)COc3ccccc3F)cc2s1	.	.	.	.	13µM*	10µM*
COc1ccccc1C(=O)NN(C)C1=NS(=O)(=O)c2ccccc21	0%	5%	-15	?	-6%	17%
COCCNC(=O)/C(C#N)=C/c1c(F)cccc1Cl	-19%	-8%	-54*	?	?	10µM*
Cc1ccc(C2C(=O)N(C3CCCC3)CC(=O)N2C2CCCCC2)cc1 (stereo unspecified)	-7%	-8%	-12	5%	-25%	?
COc1cccc(-c2nnc(NC(=O)C3CCCCC3)o2)c1	1%	-2%	-13	?	-15%	?
CCN(CC)S(=O)(=O)c1cccc(NC(=O)CCNC(=O)NC23CC4CC(CC(C4)C2)C3)c1	-14%	-21%	-22	-22%	?	?
CCC(C)Sc1cc(-c2nc3ccc(C)cn3c2NCc2ccccc2)ccc1OC (stereo unspecified)	?	?	-102*	.	4.6µM*	4.1µM*
O=C(CSc1ccc(-c2nc3ccccc3[nH]2)cn1)N1CCN(C(=O)c2ccco2)CC1	-3%	17%	8	16µM*	23µM*	?
CCCCCC(C)N (stereo unspecified)	.	.	.	.	15%	12%
COc1cc(NC(=O)Cn2cc(C(=O)c3ccc(F)cc3)c(=O)c3ccc(C)nc32)cc(OC)c1	.	.	.	.	?	-25%
COc1ccc(CCNC(=S)N2CCC(C(=O)c3ccc(F)cc3)CC2)cc1OC	-17%	?	-13	9.2µM*	?	?
COc1cc(NC(=O)C(Cc2ccccc2)NS(=O)(=O)c2cccc3nsnc23)cc(OC)c1 (stereo unspecified)	.	.	.	.	16µM*	16µM*
CCCCCCn1c(=O)n2n(c1=O)[C@@H]1CN(S(=O)(=O)c3ccc(C)cc3)C[C@]1(O)[C@@H](OC(=O)NCc1ccccc1)C2	?	-20%	-71*	.	?	?
CCN1C(=O)C(c2ccc(O)cc2)(c2ccc(O)cc2)c2ccccc21	-10%	-5%	-94*	-3%	2%	-1%
CS(=O)(=O)c1ccc(C(=O)OCC(=O)NC(=O)NC2CCCCC2)cc1[N+](=O)[O-]	.	.	.	.	2.8µM*	4.5µM*
O=C(CSc1nc2ccccc2c(=O)n1-c1ccccc1)N1CCCc2ccccc21	-7%	-16%	-17	?	-1%	?
CC1=CCC2COC(c3ccc[n+](Cc4ccccc4)c3)C1C2 (stereo unspecified)	-27%	-25%	-7	-20%	3.7µM*	2.9µM*
CC1=C(C(=O)N(C(C)C)C(C)C)CC(CC(=O)NC2CCCCC2)C(=O)N1CCC1=CCCCC1 (stereo unspecified)	-16%	-15%	-15	.	?	23µM*
c1ccc(CN2CCN(c3nc4ccccc4c4ccccc34)CC2)cc1	-2%	0%	4	-17%	21µM*	?
O=C(CSc1nc2ccsc2c(=O)n1CC1CCC(C(=O)O)CC1)NCCc1ccc(Cl)cc1 (stereo unspecified)	-1%	3%	26	-5%	-20%	11%
COc1ccc(Nc2c3c(nc4ccccc24)CCC3)cc1Cl	.	.	.	.	12µM*	18µM*
CCc1nn(Cc2c(C)cc(C)cc2C)c(=O)c2cc3cc(C)ccc3n12	.	.	.	.	-29%	0%
SMILES	HT1080-NT tox	HT1080 IDH1KD tx	IL1B secr inh	ELG1 DNA repair	DT40 TDP1 CPT	TDP1 cell noCPT
Cc1cc(Cl)ccc1C(=O)C1CCCN(C(=O)c2cccc(N3CCCC3=O)c2)C1 (stereo unspecified)	-7%	-1%	10	3%	16µM*	?
CC1=NN(c2ccccc2)C(=O)C1C(=O)c1ccc(Cl)cc1 (stereo unspecified)	?	-22%	51	-14%	21µM*	23µM*
O=C(Nc1ccc2c(c1)COC2=O)c1ccc(Cl)c(Cl)c1	21%	7%	-14	?	-24%	-6%
CCC1SC(CC)C(=O)N(CC(=O)NCCc2ccccc2)C1=O (stereo unspecified)	8%	-12%	3	-7%	9%	8%
Cc1cccc(NC(=O)c2nc[nH]c2C(=O)Nc2ccccc2[N+](=O)[O-])c1	9%	0%	-2	22%	6.5µM*	2.9µM*
Cc1cccc(C)c1NC(=O)c1ccc(OCc2c(C)noc2C)cc1	-3%	-16%	-9	?	?	16µM*
Cc1cccc(CNc2ncncc2-c2ccccc2Cl)c1	.	.	.	.	-11%	?
O=C1NC[C@@H](CCCCN2C[C@H](Cc3ccc(O)cc3)N(CCc3ccccc3)C(=O)C2=O)N(CCc2ccc(O)cc2)C1=O	11%	25%	-14	.	-22%	-14%
COc1ccc(CNC(=O)C(=O)NCCC2CCCCN2S(=O)(=O)c2ccc(C)cc2)cc1 (stereo unspecified)	-7%	0%	-11	?	16µM*	26µM*
O=C(CSc1nc(=O)n(CCCN2CCOCC2)c2c1CCCC2)Nc1ccc(F)cc1	-12%	-8%	-3	0%	-5%	-8%
CCOc1ccc(NC(=O)CSc2oc(-c3cccs3)nc2S(=O)(=O)c2ccc(Cl)cc2)cc1	.	.	.	.	18µM*	13µM*
CC1CC(C)CN(c2nc3c(c(=O)n(C)c(=O)n3C)n2CCSc2nc3ccccc3o2)C1 (stereo unspecified)	16%	-4%	27	.	18µM*	15µM*
COc1ccc(Nc2n[nH]c(C)c2[N+](=O)[O-])cc1	6%	14%	-10	?	-18%	-19%
CCOc1cc(Cl)c(S(=O)(=O)n2ccnc2)cc1Cl	.	.	.	.	-1%	-9%
O=C(c1ccc(Cl)cc1)C1CCCN(Cc2cnn(-c3ccccc3)c2)C1 (stereo unspecified)	?	?	-98*	-22%	?	?
CCOC(=O)C1CCN(C(=O)COC(=O)c2ccc3[nH]c4c(c3c2)CCCC4)CC1	-13%	-24%	?	?	13µM*	12µM*
Cc1cc(N/N=C/c2cccc(F)c2)nc(NCc2ccccc2)n1	21µM*	16µM*	-72*	9%	?	13µM*
N#Cc1ccc(COC(=O)CC(NC(N)=O)c2ccc(Cl)cc2)cc1 (stereo unspecified)	3%	2%	18	2%	6%	-3%
COCCNC(=O)c1nn(-c2ccc(C)cc2)c(=O)n(C)c1=O	.	.	.	.	-7%	-13%
CC(C)(C)c1nn2cnnc2n(/N=C/c2ccccc2)c1=O	4%	25%	10	0%	-24%	-21%
